# Assay results as given in PubChem BioAssay.
# Where “and” joins values, the source holds several entries; their conditions need not be identical. Equal entries are not always repeated. Calls of active or inactive are those of the source.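 The calls were made as follows, unless noted: active = compounds whose cell count with miR-34 switched on is under 0.7 times the count with it off; inactive = the rest.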
# Experiments:
# [1] = sensitizers of A549 cells to miR-34 induction, primary screen, imaging, A549 dox-inducible miR-34, nuclei and caspase counts (AID 1347080); settings: A549 miR-34 inducible, Hoechst nuclei count, 48 h; also: test concentration not given here
# [2] = survival rescue of mitochondrial mutant cells in low glucose, primary screen, MELAS cybrids, Rieske KO mouse fibroblasts, CellTiter-Glo (AID 1508586;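 active = mean z-score across replicates of 1.96 or higher in either the MELAS or the Rieske mutant cell line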;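 also: test concentration not given here; z relative to plate mean and SD of compound and empty wells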)
# [3] = viability rescue of complex I mutant cybrids, primary screen, cell-based, galactose medium, ATP luminescence (AID 1645843;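 active = z-score of at least 1.8 in each of two replicates, scored against plate mean and spread of sample wells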;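 also: positive z means more ATP and so rescue of galactose-driven cybrid death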); settings: complex I mutant cybrid cells, 72 h, stronger effect = higher value
# [4] = stronger effect = lower value, cell number ratio, induced over uninduced
# [5] = measured here: relative caspase fold change +Dox/-Dox
# [6] = measured here: total cells with miR-34 induction, stronger effect = lower value
# [7] = measured here: total cells without miR-34 induction
# [8] = MELAS cybrid survival, CellTiter-Glo 48 h, stronger effect = higher value
# [9] = Rieske KO mouse fibroblast survival, CellTiter-Glo 72 h
SMILES,"fold change [1, 4]","fold change [1, 5]","cell count [1, 6]","cell count [1, 7]","z-score [2, 8]","z-score [2, 9]",z-score [3]
CN(CCn1cccn1)Cc1ccc(-c2nc(-c3cccnc3)cc(=O)[nH]2)cc1,0.951 (inactive),1.22,8710,9150,-0.265 (inactive),0.251,0.18 (inactive)
CC(C)(C)C(=O)Nc1ccc2c(c1)CC(=O)N2,0.817 (inactive),1.77,8370,10200,0.0898 (inactive),0.0111,-0.52 (inactive)
CCn1ncc(NC(=O)Cn2nc(C)c(-c3ccc(-n4cccn4)cc3)c2C)n1,0.87 (inactive),1.42,4370,5020,-1.09 (inactive),1.3,-0.54 (inactive)
O=C(O)CCCc1nc(-c2cccc([N+](=O)[O-])c2)no1,0.855 (inactive),0.356,7990,9350,1.15 (inactive),-0.0224,0.71 (inactive)
CNc1ccnc(-c2cnn(CC(=O)Nc3cc(C)nn3C)c2)n1,0.867 (inactive),1.09,8660,9980,-0.389 (inactive),-1.16,-0.515 (inactive)
O=C(O)CCc1c[nH]c2ccccc12,0.896 (inactive),0.538,8830,9860,0.524 (inactive),-0.334,0.56 (inactive)
Cc1cc(NC(=O)Cn2ncc3cc(-c4ccc(F)c(F)c4)ccc32)n(C)n1,0.877 (inactive),0.515,4810,5490,0.668 (inactive),-0.0382,0.765 (inactive)
c1nc(N2CCOCC2)c2[nH]cnc2n1,0.913 (inactive),0.416,8460,9270,-0.198 (inactive),-0.176,1.15 (inactive)
Cc1cc(C)n(CCCNc2ncc(C)c(-c3cnn(C)c3)n2)n1,0.893 (inactive),1.21,8360,9370,-0.406 (inactive),0.144,-0.54 (inactive)
CC(C)C(N)C(=O)OCCOCn1cnc2c(=O)[nH]c(N)nc21 (centres undefined),0.946 (inactive) and 0.861 (inactive),1.94 and 0.803,9720 and 8030,10300 and 9320,-0.311 (inactive),0.593,0.365 (inactive)
CNCc1ccccc1-c1cccs1,0.861 (inactive),0.648,8130,9440,-0.43 (inactive),-0.443,0.065 (inactive)
OCCNc1ncnc2oc(-c3ccccc3)c(-c3ccccc3)c12,0.989 (inactive),0.446,5100,5160,0.83,7.8,-1.23 (inactive)
COc1cc(F)ccc1C(=O)N1CCc2[nH]nc(Cc3ccccc3)c2C1,0.845 (inactive),1.46,6700,7930,0.33 (inactive),0.986,-0.125 (inactive)
O=C(O)c1ccc(B(O)O)cc1,0.887 (inactive),0.4,8340,9400,0.638 (inactive),0.194,0.105 (inactive)
O=C(CC1=CCCCC1)NCc1ccon1,0.939 (inactive),1.22,9490,10100,0.26 (inactive),-0.5,-0.49 (inactive)
Cc1cc(NC(=O)Cn2cc(-c3cccc4cccnc34)cn2)n(C)n1,0.876 (inactive),0.926,8830,10100,-0.478 (inactive),-0.249,-0.585 (inactive)
CCn1cnc(NC(=O)N(C)Cc2ccc(OC)cc2)n1,0.869 (inactive),1.63,8620,9910,-0.112 (inactive),-0.365,1.77 (inactive)
CCCCCC(O)C=CC1C(O)CC(=O)C1CCCCCCC(=O)O (centres undefined),0.973 (inactive) and 0.918 (inactive),0.603 and 0.896,9870 and 7520,10100 and 8190,-0.372 (inactive),0.491,0.865 (inactive)
CCc1nc(NC(=O)NC(c2ccccc2)c2ccco2)nn1C (centres undefined),0.878 (inactive),0.916,8500,9680,-0.443 (inactive),0.186,1.04 (inactive)
COc1ccc(F)c(-c2cccc(N)n2)c1,0.864 (inactive),1.37,8940,10300,-0.0723 (inactive),-0.237,-0.555 (inactive)
COc1ccc(C(=O)N2CCN(C(=O)c3ccc4sc(N)nc4c3)CC2)cc1,0.916 (inactive),0.875,9050,9880,-0.342 (inactive),-0.192,-0.575 (inactive)
Cc1ncc(-c2cc(C(=O)N(C)Cc3csc(C)n3)c3ccc(F)cc3n2)cn1,0.883 (inactive),2.05,8360,9470,-0.361 (inactive),-0.299,-0.38 (inactive)
COc1cccc2ccc(-c3nnc4ccccn34)nc12,0.871 (inactive),1.83,7320,8400,-0.646 (inactive),0.957,-0.595 (inactive)
O=C(O)Cc1ccc(O)c([N+](=O)[O-])c1,0.901 (inactive),0.986,8450,9380,0.677 (inactive),0.189,1 (inactive)

SMILES,"fold change [1, 4]","fold change [1, 5]","cell count [1, 6]","cell count [1, 7]","z-score [2, 8]","z-score [2, 9]",z-score [3]
CC(=O)NC(CCCN=C(N)N)C(=O)O (centres undefined),0.897 (inactive),0.717,8640,9630,-1.33 (inactive),-0.192,0.785 (inactive)
Cc1cccc2c(C(=O)N3C4CCCCC3CCC4)cc(-c3cncnc3)nc12,0.922 (inactive),1.14,8060,8740,0.139 (inactive),-0.667,-0.275 (inactive)
Fc1cccc(F)c1-c1nc2c(cnn2Cc2cccs2)[nH]1,0.88 (inactive),2.16,8590,9770,-0.231 (inactive),0.598,-0.555 (inactive)
COc1cc(N(C)CC2COc3ccccc3O2)nc(N)n1 (centres undefined),0.844 (inactive),2.02,3500,4140,0.477 (inactive),-0.0472,-0.58 (inactive)
COc1ccc(CC(C)NCC(O)c2ccc(O)c(NC=O)c2)cc1 (centres undefined),0.94 (inactive) and 0.989 (inactive),1.58 and 0.394,10500 and 8090,11200 and 8180,0.143 (inactive),-0.0828,-0.17 (inactive)
CCNC(=O)c1cccnc1N1CCN(c2ccc(C)cc2C)CC1,0.919 (inactive),1.12,6880,7490,-0.459 (inactive),0.378,-0.485 (inactive)
O=C(Nc1c[nH]c2ccccc12)c1cccnc1,0.884 (inactive),1.08,8140,9200,-0.289 (inactive),-0.312,1.14 (inactive)
COc1cc(N2CCN(Cc3ccccc3F)C(=O)C2)ncn1,0.848 (inactive),1.97,6780,7990,-0.24 (inactive),-0.349,-0.475 (inactive)
Cc1cc(C(=O)N2CCc3[nH]nc(COc4ccccc4)c3C2)c(C)o1,0.899 (inactive),1.21,8460,9410,-0.0896 (inactive),-0.219,-0.42 (inactive)
COc1cccc(-c2noc(Cc3ccc4c(c3)OCO4)n2)c1,0.929 (inactive),1.11,9000,9680,0.523 (inactive),0.163,2.67 (active)
Cc1ccc(NC(=O)C2CC23CCCCC3)cn1 (centres undefined),0.887 (inactive),0.564,8250,9300,-0.13 (inactive),-0.332,-0.27 (inactive)
O=C(Nc1c[nH]c2ccccc12)c1cc(-c2ccc(F)cc2)n[nH]1,0.84 (inactive),1.42,7140,8510,-0.224 (inactive),0.73,-0.56 (inactive)
CCCCNS(=O)(=O)c1ccccc1,0.925 (inactive),0.335,8780,9480,-0.187 (inactive),0.108,0.175 (inactive)
COc1cccc(-n2cc(-c3ccnc(NCCc4cnc[nH]4)n3)cn2)c1,0.891 (inactive),1.29,7850,8810,-0.718 (inactive),0.696,1.87 (inactive)
O=C(NN=Cc1cc(Br)c(O)c(Br)c1O)c1cccc(Br)c1,0.911 (inactive),0.461,2930,3220,1.44 (inactive),0.907,-2.57 (inactive)
O=C(O)CCCNC(=O)NC1CCCCC1,0.89 (inactive),0.215,8970,10100,0.354 (inactive),-0.267,0.455 (inactive)
O=C(Nc1ccc(I)cc1)NC1CCCCC1,0.864 (inactive),0.498,7960,9220,0.185 (inactive),-0.338,1.05 (inactive)
O=C(Nc1nncs1)NC1Cc2ccccc2C1,0.87 (inactive),1.52,8130,9340,-0.741 (inactive),-0.221,-0.6 (inactive)
Nc1[nH]c(=O)[nH]c(=O)c1N,0.894 (inactive),0.315,8900,9960,0.368 (inactive),0.648,0.84 (inactive)
CC(C)C1=NOC(c2nc(-c3cccc4ccccc34)no2)C1 (centres undefined),0.862 (inactive),1.54,7930,9200,0.244 (inactive),0.252,2 (inactive)
CSc1n[nH]c(-c2ccc(Cl)cc2)n1,0.939 (inactive),0.52,8540,9100,1.97 (active),-0.569,0.11 (inactive)
CCn1ncc(NC(=O)Cn2cc(-c3cccc(-n4cccn4)c3)cn2)n1,0.876 (inactive),1.27,2160,2470,-0.0561 (inactive),-0.379,-0.505 (inactive)
CCc1ccccc1-c1cc(C)nc(N)n1,0.887 (inactive),1.81,8420,9490,-0.131 (inactive),-1.38,-0.555 (inactive)
